Assays:
Settings in all cases: concentration: 1 μM,replicates: in singlicate; n = 1
CSNK1G1 = tested on: CSNK1G1
CSNK1G2 = tested on: CSNK1G2
CSNK1G3 = tested on: CSNK1G3
CSNK2A1 = tested on: CSNK2A1
CSNK2A2 = tested on: CSNK2A2
CTK = tested on: T1, CTK
T1 construct: gene MATK

DAPK1 = tested on: DAPK1
DAPK2 = tested on: DAPK2
DAPK3 = tested on: DAPK3
DCAMKL1 = tested on: T2, DCAMKL1
T2 construct: gene DCLK1

DCAMKL2 = tested on: T3, DCAMKL2
T3 construct: gene DCLK2

DCAMKL3 = tested on: T4, DCAMKL3
T4 construct: gene DCLK3

DDR1 = tested on: DDR1
DDR2 = tested on: DDR2
DLK = tested on: T5, DLK
T5 construct: gene MAP3K12

DMPK2 = tested on: T6, DMPK2
T6 construct: gene CDC42BPG

DMPK = tested on: DMPK
DRAK1 = tested on: T7, DRAK1
T7 construct: gene STK17A

DRAK2 = tested on: T8, DRAK2
T8 construct: gene STK17B

DYRK1A = tested on: DYRK1A
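Note: KINOMEscan kinase panel screen.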

Row | SMILES | %Inh (CSNK1G1) | %Inh (CSNK1G2) | %Inh (CSNK1G3) | %Inh (CSNK2A1) | %Inh (CSNK2A2) | %Inh (CTK) | %Inh (DAPK1) | %Inh (DAPK2) | %Inh (DAPK3) | %Inh (DCAMKL1) | %Inh (DCAMKL2) | %Inh (DCAMKL3) | %Inh (DDR1) | %Inh (DDR2) | %Inh (DLK) | %Inh (DMPK2) | %Inh (DMPK) | %Inh (DRAK1) | %Inh (DRAK2) | %Inh (DYRK1A)
1 | CN(C)CCOc1ccc(-c2cc(-c3c[nH]nc3-c3ccccn3)ccn2)cc1 [GW835314] | 14% | 9% | 65% | 0% | 3% | 48% | 13% | 0% | 0% | 0% | 1% | 1% | 0% | 0% | 8% | 0% | 0% | 18% | 9% | 1%
2 | Cl.Cl.Nc1nc(-c2ccc3c(N)n[nH]c3c2)cc(N2CCCC(NC(=O)c3ccccc3)C2)n1 (stereo not drawn) [GSK2286775] | 0% | 0% | 21% | 0% | 6% | 6% | 28% | 0% | 13% | 15% | 0% | 0% | 26% | 0% | 1% | 1% | 0% | 75% | 0% | 9%
3 | Cl.Cl.NC[C@H](Cc1ccc(C(F)(F)F)cc1)NC(=O)c1cc(Br)c(-c2ccnc3[nH]ccc23)s1 [GSK1487252] | 0% | 8% | 24% | 0% | 14% | 0% | 0% | 0% | 6% | 17% | 0% | 75% | 8% | 0% | 8% | 64% | 0% | 18% | 0% | 35%
4 | Cl.Oc1cc(-c2nc(-c3ccccc3)[nH]c2-c2ccncc2)ccc1Cl [SB-386023] | 0% | 0% | 16% | 11% | 30% | 38% | 0% | 0% | 0% | 34% | 0% | 0% | 92.7% | 83% | 0% | 0% | 0% | 0% | 0% | 0%
5 | Cc1cc2cn[nH]c2cc1-c1cccc2c(N)c(C(N)=O)nnc12 | 12% | 13% | 12% | 19% | 5% | 80% | 9% | 3% | 32% | 71% | 37% | 98.8% | 0% | 0% | 98.8% | 7% | 0% | 47% | 27% | 13%
6 | Nc1nc(Nc2ccccc2)cc(-c2ccc3c(N)n[nH]c3c2)n1 [GSK2225749] | 2% | 0% | 13% | 34% | 24% | 0% | 34% | 49% | 62% | 12% | 0% | 61% | 0% | 26% | 3% | 0% | 0% | 99.5% | 97.2% | 48%
7 | Cc1occc1-c1nc(N)c(OC[C@@H](N)Cc2c[nH]c3ccccc23)cc1-c1cc2c(C)n[nH]c2cn1 [GSK1660450] | 79% | 74% | 83% | 76% | 48% | 11% | 64% | 69% | 59% | 24% | 19% | 56% | 10% | 0% | 13% | 86% | 99.1% | 0% | 0% | 100%
8 | COc1ccc(C[C@@H](CN)NC(=O)c2cc(Br)c(-c3ccnc4[nH]ccc34)s2)cc1.Cl.Cl [GSK1389063] | 33% | 79% | 73% | 57% | 64% | 2% | 26% | 13% | 18% | 64% | 38% | 86% | 2% | 26% | 10% | 99.4% | 28% | 44% | 0% | 97.6%
9 | CN(C)CC(O)COc1ccc(Nc2nccc(-c3cnn4nc(N5CCOCC5)ccc34)n2)cc1 (stereo not drawn) [GW767488] | 16% | 50% | 10% | 97.1% | 98.7% | 1% | 59% | 46% | 68% | 72% | 61% | 64% | 0% | 0% | 61% | 17% | 20% | 99.7% | 93.1% | 73%
10 | Cc1cc(C(=O)Nc2ccc(Oc3ccc4nc(NC(=O)C5CC5)cn4n3)cc2)nn1-c1ccccc1 | 6% | 0% | 0% | 0% | 0% | 0% | 0% | 0% | 10% | 12% | 2% | 20% |  | 100% | 12% | 0% | 0% | 0% | 0% | 0%
11 | CCN(CC)CCCCNc1ncc2cc(-c3c(Cl)cccc3Cl)c(NC(=O)NC(C)(C)C)nc2n1 | 10% | 0% | 0% | 1% | 12% | 15% | 0% | 0% | 0% | 11% | 0% | 14% | 99.7% | 100% | 86% | 0% | 4% | 0% | 5% | 0%
12 | O=C(NCCCN1CCOC1=O)c1cnc(NCc2cc(Cl)ccc2Cl)nc1NC1CCCC1 | 0% | 3% | 0% | 16% | 23% | 0% | 3% | 7% | 12% | 28% | 1% | 18% | 0% | 11% | 37% | 0% | 0% | 0% | 0% | 0%
13 | CCn1c(-c2nonc2N)nc2c(C#CC(C)(C)O)nc(OCCN)cc21.Cl.Cl [GSK902056] | 0% | 0% | 12% | 0% | 46% | 0% | 0% | 0% | 21% | 0% | 0% | 40% |  | 5% | 0% | 0% | 0% | 0% | 0% | 25%
